Laboratory results from PubChem BioAssay AID1159580 (chemical genetic matrix, 2015).
“And” between values parts separate entries of the source, which are not always exact repeats. Identical values can stand only once. In all, about 5,500 compounds went through this assay and about 2,000 (36%) were called active. Another 18% or so got no clear call; they are omitted. Cut-off read from the data, not from the text of the source: active = normalized growth mostly below about 0.91 (no sharp cut-off); inconclusive = no clear call, values can overlap the other calls; inactive = mostly above about 0.92. Some of the results follow.

Assay: chemical genetic growth profiling, strain panel (AID 1159580);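 note: tested at 20 µM; growth read once vehicle control cultures reached saturation at 30 °C; 1 = growth at the plate median or of vehicle wells; lower values mean less growth of the strain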
Details: growth OD

Measured: normalized growth

Nc1ccc(S(=O)(=O)Nc2ccnn2-c2ccccc2)cc1
inactive: S. cerevisiae deletion strains, locus YJR075W, strain HOC1, active compounds read low 1.02 and 1.03 | S. cerevisiae deletion strains, locus YKL009W, strain mrt4, active compounds read low 0.976 | S. cerevisiae deletion strains, locus YKL068W, active compounds read low 1 | S. cerevisiae deletion strains, locus YKL085W, strain MDH1 (second series), active compounds read low 0.999 | S. cerevisiae deletion strains, locus YKL085W, strain MDH1, active compounds read low 0.999 | S. cerevisiae deletion strains, locus YKL160W, strain elf1, active compounds read low 0.989 | S. cerevisiae deletion strains, locus YKL190W, strain CNB1, active compounds read low 1.01 | S. cerevisiae deletion strains, locus YKR001C, strain vps1, active compounds read low 0.992 | S. cerevisiae deletion strains, locus YKR026C, strain gcn3, active compounds read low 0.965 | S. cerevisiae deletion strains, locus YKR091W, strain srl3, active compounds read low 0.997 | S. cerevisiae deletion strains, locus YLL001W, strain dnm1, active compounds read low 0.979 | S. cerevisiae deletion strains, locus YLL026W, active compounds read low 0.997 | S. cerevisiae deletion strains, locus YLL041C, strain sdh2, active compounds read low 0.986 | S. cerevisiae deletion strains, locus YLR027C, strain aat2, active compounds read low 0.985 | S. cerevisiae deletion strains, locus YLR039C, strain RIC1, active compounds read low 0.982 | S. cerevisiae deletion strains, locus YLR058C, strain SHM2, active compounds read low 1.01 | S. cerevisiae deletion strains, locus YLR102C, strain apc9, active compounds read low 0.99 | S. cerevisiae deletion strains, locus YLR113W, strain HOG1, active compounds read low 0.998 | S. cerevisiae deletion strains, locus YLR221C, strain rsa3, active compounds read low 0.986 | S. cerevisiae deletion strains, locus YLR258W, strain gsy2, active compounds read low 0.998 | S. cerevisiae deletion strains, locus YLR262C, strain YPT6 (second series), active compounds read low 0.885 | S. cerevisiae deletion strains, locus YLR262C, strain YPT6, active compounds read low 0.993 | S. cerevisiae deletion strains, locus YLR268W, strain sec22, active compounds read low 0.998 | S. cerevisiae deletion strains, locus YLR320W, strain mms22, active compounds read low 1.03 | S. cerevisiae deletion strains, locus YLR330W, strain CHS5, active compounds read low 1 | S. cerevisiae deletion strains, locus YLR342W, strain FKS1 (second series), active compounds read low 0.983 | S. cerevisiae deletion strains, locus YLR342W, strain FKS1, active compounds read low 1.01 | S. cerevisiae deletion strains, locus YLR357W, strain rsc2, active compounds read low 1 | S. cerevisiae deletion strains, locus YLR370C, strain arc18, active compounds read low 1.01 | S. cerevisiae deletion strains, locus YLR371W, strain rom2, active compounds read low 0.99 | S. cerevisiae deletion strains, locus YLR384C, strain iki3, active compounds read low 0.977 | S. cerevisiae deletion strains, locus YLR418C, strain cdc73, active compounds read low 1.01 | S. cerevisiae deletion strains, locus YML016C, strain PPZ1, active compounds read low 1.01 | S. cerevisiae deletion strains, locus YML032C, strain rad52, active compounds read low 0.996 | S. cerevisiae deletion strains, locus YML120C, strain ndi1, active compounds read low 0.99 | S. cerevisiae deletion strains, locus YML124C, strain tub3, active compounds read low 1 | S. cerevisiae deletion strains, locus YMR058W, strain fet3, active compounds read low 0.986 | S. cerevisiae deletion strains, locus YMR078C, strain ctf18, active compounds read low 0.998 | S. cerevisiae deletion strains, locus YMR125W, strain sto1, active compounds read low 0.954 | S. cerevisiae deletion strains, locus YMR129W, active compounds read low 0.988 | S. cerevisiae deletion strains, locus YMR205C, strain PFK2, active compounds read low 1.05 | S. cerevisiae deletion strains, locus YMR223W, strain ubp8, active compounds read low 0.991 | S. cerevisiae deletion strains, locus YMR231W, strain pep5, active compounds read low 0.997 | S. cerevisiae deletion strains, locus YMR263W, strain SAP30, active compounds read low 1.03 | S. cerevisiae deletion strains, locus YMR307W, strain GAS1, active compounds read low 0.943 and 0.968 | S. cerevisiae deletion strains, locus YNL067W, strain RPL9B, active compounds read low 1.02 | S. cerevisiae deletion strains, locus YNL071W, strain lat1, active compounds read low 0.993 | S. cerevisiae deletion strains, locus YNL128W, strain TEP1, active compounds read low 0.995 | S. cerevisiae deletion strains, locus YNL175C, strain NOP13, active compounds read low 1.01 | S. cerevisiae deletion strains, locus YNL183C, strain NPR1, active compounds read low 0.899 | S. cerevisiae deletion strains, locus YNL197C, strain WHI3, active compounds read low 1.01 | S. cerevisiae deletion strains, locus YNL209W, strain ssb2, active compounds read low 0.994 | S. cerevisiae deletion strains, locus YNL224C, strain SQS1, active compounds read low 1 | S. cerevisiae deletion strains, locus YNL233W, strain BNI4, active compounds read low 1.02 | S. cerevisiae deletion strains, locus YNL248C, strain rpa49, active compounds read low 0.957 | S. cerevisiae deletion strains, locus YNL250W, strain rad50, active compounds read low 1 | S. cerevisiae deletion strains, locus YNL271C, strain bni1, active compounds read low 0.993 | S. cerevisiae deletion strains, locus YNL298W, strain CLA4, active compounds read low 1.01 | S. cerevisiae deletion strains, locus YNL307C, strain MCK1, active compounds read low 0.99 | S. cerevisiae deletion strains, locus YNL322C, strain KRE1 (second series), active compounds read low 1 | S. cerevisiae deletion strains, locus YNL322C, strain KRE1, active compounds read low 1.01 and 1.02 | S. cerevisiae deletion strains, locus YNR049C, strain mso1, active compounds read low 0.996 | S. cerevisiae deletion strains, locus YNR052C, strain pop2, active compounds read low 0.981 | S. cerevisiae deletion strains, locus YOL006C, strain TOP1, active compounds read low 1.07 | S. cerevisiae deletion strains, locus YOL012C, strain htz1 1.59 | S. cerevisiae deletion strains, locus YOL147C, strain pex11, active compounds read low 1.01 | S. cerevisiae deletion strains, locus YOR001W, strain rrp6, active compounds read low 0.969 | S. cerevisiae deletion strains, locus YOR061W, strain CKA2, active compounds read low 1.01 | S. cerevisiae deletion strains, locus YOR069W, strain VPS5, active compounds read low 1.01 | S. cerevisiae deletion strains, locus YOR070C, strain gyp1, active compounds read low 0.997 | S. cerevisiae deletion strains, locus YOR080W, strain dia2, active compounds read low 1 | S. cerevisiae deletion strains, locus YOR083W, strain WHI5 (second series), active compounds read low 1.03 | S. cerevisiae deletion strains, locus YOR083W, strain WHI5, active compounds read low 0.968 | S. cerevisiae deletion strains, locus YOR106W, strain vam3, active compounds read low 0.977 | S. cerevisiae deletion strains, locus YOR136W, strain idh2, active compounds read low 1 | S. cerevisiae deletion strains, locus YOR144C, strain elg1, active compounds read low 1 | S. cerevisiae deletion strains, locus YOR184W, strain ser1, active compounds read low 0.996 | S. cerevisiae deletion strains, locus YOR231W, strain MKK1, active compounds read low 0.974 | S. cerevisiae deletion strains, locus YOR265W, strain rbl2, active compounds read low 1 | S. cerevisiae deletion strains, locus YOR270C, strain vph1, active compounds read low 0.997 | S. cerevisiae deletion strains, locus YOR290C, strain snf2, active compounds read low 0.957 | S. cerevisiae deletion strains, locus YOR316C, strain cot1, active compounds read low 0.994 | S. cerevisiae deletion strains, locus YPL051W, strain arl3, active compounds read low 0.978 | S. cerevisiae deletion strains, locus YPL055C, strain LGE1, active compounds read low 1.05 and 1.01 | S. cerevisiae deletion strains, locus YPL078C, strain atp4, active compounds read low 0.963 | S. cerevisiae deletion strains, locus YPL106C, strain sse1, active compounds read low 0.993 | S. cerevisiae deletion strains, locus YPL240C, strain hsp82, active compounds read low 0.979 | S. cerevisiae deletion strains, locus YPL241C, strain CIN2, active compounds read low 1.01 | S. cerevisiae deletion strains, locus YPL256C, strain CLN2, active compounds read low 0.975 | S. cerevisiae deletion strains, locus YPR119W, strain clb2, active compounds read low 0.997 | S. cerevisiae deletion strains, locus YPR141C, strain kar3, active compounds read low 1 | S. cerevisiae deletion strains, locus YPR163C, strain tif3, active compounds read low 1 | S. cerevisiae deletion strains, locus YPR167C, strain met16, active compounds read low 0.991 | S. cerevisiae deletion strains, strain wtn01, active compounds read low 1 | S. cerevisiae strains, strain wild type, active compounds read low 1.01
